This passage reports compound max-min signal, glutamate response, % of max and glutamate slope, % of max results from PubChem BioAssay AID1259245 (Vanderbilt High Throughput Screening Facility, 2017).

Each structure is given as a SMILES string. The campaign covered roughly 40,000 compounds. About 1,400 (3.5%) were called active.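 How the source made its calls: active means any of four per-well response measures lying three or more SD from its plate-wide compound average, in either direction; inactive means the rest, inconclusive results apart.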 The list comes from a sample in which actives are over-represented; it also holds similar structures and randomly drawn compounds.

Sequence of Voltage-dependent calcium channel gamma-2 subunit (Mus musculus) + Glutamate receptor 2 (Rattus norvegicus) (O88602 whole entry, looked up): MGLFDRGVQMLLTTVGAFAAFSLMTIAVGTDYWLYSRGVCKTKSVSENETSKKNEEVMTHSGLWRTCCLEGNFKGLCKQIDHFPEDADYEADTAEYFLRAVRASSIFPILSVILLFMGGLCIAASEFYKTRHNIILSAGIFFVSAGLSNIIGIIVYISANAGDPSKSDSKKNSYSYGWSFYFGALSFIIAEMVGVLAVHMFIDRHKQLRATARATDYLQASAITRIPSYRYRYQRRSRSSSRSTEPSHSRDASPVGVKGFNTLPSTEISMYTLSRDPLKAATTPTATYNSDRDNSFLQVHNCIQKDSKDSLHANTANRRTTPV
Sequence of Voltage-dependent calcium channel gamma-2 subunit (Mus musculus) + Glutamate receptor 2 (Rattus norvegicus) (P19491 whole entry, looked up): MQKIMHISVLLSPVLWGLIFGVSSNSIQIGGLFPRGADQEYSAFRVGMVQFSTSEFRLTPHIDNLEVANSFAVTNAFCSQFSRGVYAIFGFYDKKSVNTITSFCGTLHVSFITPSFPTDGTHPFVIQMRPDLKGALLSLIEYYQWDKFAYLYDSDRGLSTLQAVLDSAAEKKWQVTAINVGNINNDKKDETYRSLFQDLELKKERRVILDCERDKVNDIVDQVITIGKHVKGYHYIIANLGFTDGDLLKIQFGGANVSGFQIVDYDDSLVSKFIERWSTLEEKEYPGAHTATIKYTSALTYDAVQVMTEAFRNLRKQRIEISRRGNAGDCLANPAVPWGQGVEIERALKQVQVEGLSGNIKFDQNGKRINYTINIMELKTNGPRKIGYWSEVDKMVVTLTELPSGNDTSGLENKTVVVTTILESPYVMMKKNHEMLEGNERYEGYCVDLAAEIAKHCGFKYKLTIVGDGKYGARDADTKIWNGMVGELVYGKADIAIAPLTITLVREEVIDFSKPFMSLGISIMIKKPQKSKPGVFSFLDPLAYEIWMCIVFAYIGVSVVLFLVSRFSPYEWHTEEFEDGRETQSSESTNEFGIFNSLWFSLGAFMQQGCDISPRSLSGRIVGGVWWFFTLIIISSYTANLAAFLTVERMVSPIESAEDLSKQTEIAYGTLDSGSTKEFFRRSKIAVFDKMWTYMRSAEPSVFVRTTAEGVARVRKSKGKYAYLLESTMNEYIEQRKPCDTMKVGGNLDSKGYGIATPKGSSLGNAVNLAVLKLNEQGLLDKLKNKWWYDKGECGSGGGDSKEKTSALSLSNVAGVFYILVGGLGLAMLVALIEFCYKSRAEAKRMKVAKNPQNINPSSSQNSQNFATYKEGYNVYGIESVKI

The assay addresses Voltage-dependent calcium channel gamma-2 subunit (Mus musculus) + Glutamate receptor 2 (Rattus norvegicus) (UniProt O88602+P19491). The experiment in a line: AMPAR-TARP gamma-2 complex positive or negative modulation – cell-based, membrane potential dye, primary screen (AID 1259245). The conditions noted are these: HEK293 GluA2+stargazin, membrane potential dye (FDSS), glutamate EC50, at 30 µM, hits were called plate by plate, in both directions; compound max-min signal: compound-alone response (agonism); glutamate slope, % of max: measured here: glutamate response slope, % max.
Consider `COc1ccc(/C=C2\Oc3c(ccc4c3CN(c3ccc(F)cc3)CO4)C2=O)c(OC)c1OC`, for which the compound max-min signal worked out at 0.103; the glutamate response, % of max is 23.7% (inactive); the glutamate slope, % of max amounted to 51.7%.
Take `Cc1nc(-c2cccs2)c(CCC(=O)NCc2ccc3c(c2)OCO3)s1`: the compound max-min signal stood at 0.114; the glutamate response, % of max is 10.6% (active); the glutamate slope, % of max amounted to 25.8%.
As for `COc1ccc(C(=O)NCCOc2ccc(-c3ccc(F)cc3)nn2)c(OC)c1`, the compound max-min signal is 0.0424; the glutamate response, % of max is 40.3% (inactive); the glutamate slope, % of max was found to be 60.6%.
Taken in the same sequence, the figures for `Cc1cnc2c(c1NCCc1ccc(S(N)(=O)=O)cc1)c(=O)n(C)c(=O)n2C` were 0.167, 32.2% (active) and 50%.
As to `Cc1cnc2c(c1SCC(=O)O)c(=O)n(C)c(=O)n2C`, the compound max-min signal worked out at 0.0266; the glutamate response, % of max was 30.3% (inactive); the glutamate slope, % of max turned out to be 58%.
Take `CCc1nc2sc(C(c3ccc(F)c(F)c3)N3CCN(C(C)=O)CC3)c(O)n2n1` (stereo not drawn): the compound max-min signal is 0.111; the glutamate response, % of max was 52.6% (inactive); the glutamate slope, % of max stood at 74.4%.
For the compound `O=S(=O)(NCC(O)c1ccsc1)c1cccs1` (stereo not drawn), the compound max-min signal stood at 0.105; the glutamate response, % of max was 47.4% (inactive); the glutamate slope, % of max is 63.3%.
As to `CC1CCN(C(=O)C(=O)Nc2c3c(nn2-c2ccc(F)cc2)CSC3)CC1`, the compound max-min signal stood at 0.0271; the glutamate response, % of max was 24.1% (inactive); the glutamate slope, % of max is 44.2%.
As to `Cc1ccc(C(=O)CSc2nccn(-c3ccc(Cl)cc3)c2=O)c(C)c1`, the compound max-min signal worked out at 0.0972; the glutamate response, % of max was 25.5% (inactive); the glutamate slope, % of max is 43.4%.
For `CC(C)(C)n1ncc2c(=O)n(NC(=O)Cc3ccc([N+](=O)[O-])cc3)cnc21`, the compound max-min signal came out at 0.0341; the glutamate response, % of max was 22.1% (inactive); the glutamate slope, % of max was 47.4%.
`CSc1ccccc1NC(=O)C(=O)NCC(O)(c1ccco1)C1CC1` (stereo not drawn): the compound max-min signal was determined as 0.142; the glutamate response, % of max was 47.7% (inactive); the glutamate slope, % of max turned out to be 61%.
For the compound `CCOc1ccc(-c2ccc(N3CCN(C(=O)c4ccc5nsnc5c4)CC3)nn2)cc1`, the compound max-min signal is 0.0304; the glutamate response, % of max is 15.3% (inactive); the glutamate slope, % of max is 32.9%.
In the same order, the values of `COc1ccc2nc(N(CCN3CCOCC3)C(=O)c3ccc([N+](=O)[O-])o3)sc2c1` are 0.173, 42.6% (active) and 68.7%.
For the compound `O=C(NNC(=O)c1ccc(=O)n(Cc2ccccc2)c1)c1ccc(F)c(F)c1`, the compound max-min signal was 0.0736; the glutamate response, % of max was 29.9% (inactive); the glutamate slope, % of max amounted to 51.5%.
Turning to `CC(=O)NCCn1ncc2c(N3CCOCC3)ncnc21`, the compound max-min signal amounted to 0.0821; the glutamate response, % of max was 32.3% (inactive); the glutamate slope, % of max was 59.3%.
In the same order, the values of `COC(=O)c1ccc(NC(=O)CSc2ccc(NC(=O)c3ccco3)nn2)cc1` are 0.0425, 23.1% (active) and 46.9%.
Turning to `O=C(NC1CCCCCC1)c1ccc(S(=O)(=O)c2ccccc2)nc1`, the compound max-min signal turned out to be 0.0387; the glutamate response, % of max was 28.2% (inactive); the glutamate slope, % of max came to 47.7%.
With `c1nc(N2CCN(Cc3ccc4c(c3)OCO4)CC2)c2c3c(sc2n1)CCCC3`, the compound max-min signal was 0.0914; the glutamate response, % of max is 49% (inactive); the glutamate slope, % of max stood at 68.7%.
For `COc1ccc(-n2nc3c(c2NC(=O)C(=O)NC2CCCC2)CS(=O)(=O)C3)cc1`, the compound max-min signal was found to be 0.0561; the glutamate response, % of max was 41.9% (inactive); the glutamate slope, % of max turned out to be 51.3%.
Take `CC(=O)NCCn1ncc2c(N3CCN(c4ccccc4)CC3)ncnc21`: the compound max-min signal came out at 0.109; the glutamate response, % of max was 30% (inactive); the glutamate slope, % of max amounted to 56.7%.
In the same order, the values of `Cc1ccc(C(=O)Nc2ccc(SCC(=O)NCc3ccc4c(c3)OCO4)nn2)cc1` are 0.0549, 27.8% (inactive) and 49.8%.
With `CCc1cccc(CC)c1NC(=O)Cn1nc(-c2ccco2)c2sc(N3CCCCC3)nc2c1=O`, the compound max-min signal worked out at 0.0682; the glutamate response, % of max is 31.2% (inactive); the glutamate slope, % of max worked out at 54.8%.
In the case of `COc1cn(CC(=O)Nc2ccc3c(c2)OCO3)c(CSc2nnnn2C)cc1=O`, the compound max-min signal was 0.0535; the glutamate response, % of max is 23.6% (inactive); the glutamate slope, % of max was found to be 48.2%.
For `O=S(=O)(NCC#CCN1CCc2ccccc2C1)c1ccc(Br)cc1`, the compound max-min signal stood at 0.0488; the glutamate response, % of max is 43.9% (inactive); the glutamate slope, % of max came out at 66.2%.
Take `CC(=O)N1CCN(c2ccnc3c2c(=O)n(CC(=O)NCc2ccco2)c(=O)n3C)CC1`: the compound max-min signal came out at 0.103; the glutamate response, % of max was 49.5% (inactive); the glutamate slope, % of max was 74.3%.
In the same order, the values of `Cc1cnc2c(c1SCc1ccc([N+](=O)[O-])cc1)c(=O)n(C)c(=O)n2C` are 0.158, 47.1% (active) and 69.5%.
In the same order, the values of `Cc1ccccc1NC(=O)NC1(c2nc(-c3ccsc3)no2)CCCCC1` are 0.081, 34.5% (inactive) and 56%.
Consider `CCOC(=O)c1csc(NC(=O)c2cc(C)no2)n1`, for which the compound max-min signal came to 0.211; the glutamate response, % of max is 21.3% (active); the glutamate slope, % of max amounted to 37.1%.
Taken in the same sequence, the figures for `COc1ccc(NC(=O)COc2ccccc2F)cc1N1CCCCC1=O` were 0.0429, 20.8% (inactive) and 35.3%.
Taken in the same sequence, the figures for `CCOc1ccc(CC(=O)Nc2nn(C)c3c2C(C)CC(=O)N3)cc1` (stereo not drawn) were 0.129, 42.6% (inactive) and 64.1%.
As to `CCOc1ccc(C(=O)Nc2sc3c(c2-c2nc4ccccc4s2)CCN(C)C3)cc1`, the compound max-min signal was determined as 0.114; the glutamate response, % of max is 34.3% (inactive); the glutamate slope, % of max was determined as 50.1%.
Regarding `CCOc1ccc(N2CCCn3c2nc2c3c(=O)n(CCN3CCOCC3)c(=O)n2C)cc1`, the compound max-min signal worked out at 0.074; the glutamate response, % of max is 10% (inactive); the glutamate slope, % of max turned out to be 27.7%.
With `COC(=O)c1ccc(NC(=O)CSc2nc(-c3ccccc3)c(N)s2)cc1`, the compound max-min signal came out at 0.12; the glutamate response, % of max was 38.3% (inactive); the glutamate slope, % of max worked out at 63%.
For `O=C(c1ccc(Cl)s1)N1CCC(c2ccsc2)CC1`, the compound max-min signal turned out to be 0.0754; the glutamate response, % of max is 43.8% (inactive); the glutamate slope, % of max turned out to be 57%.
As to `Cn1c(=O)c2c(ncn2CCc2ccccc2)n(C)c1=O`, the compound max-min signal came out at 0.12; the glutamate response, % of max was 41.9% (inactive); the glutamate slope, % of max is 67.6%.
For the compound `O=S(=O)(c1ccccc1)N1CCN(Cc2nnnn2-c2ccc(F)cc2)CC1`, the compound max-min signal is 0.0497; the glutamate response, % of max was 29.1% (inactive); the glutamate slope, % of max was determined as 63.3%.
